# Whole data set: some 24,000 sequences, median “enrichment r” near 0.99, cut for the highest 2% near 3.7. What follows is part of a selection rich in the highest values, with near analogues and random picks from the rest.
# T1: UNK ZnF1-3 (human, UniProt Q9C0B0 31-174)
# T1 sequence: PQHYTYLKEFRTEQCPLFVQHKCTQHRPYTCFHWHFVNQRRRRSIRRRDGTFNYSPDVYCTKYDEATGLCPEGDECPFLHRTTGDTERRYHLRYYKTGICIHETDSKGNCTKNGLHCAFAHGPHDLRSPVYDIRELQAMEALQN
# B1: chr2:39006174:39006175:+_ENSG00000152147_ENST00000409566|hu_mus|FALSE|FALSE (ssRNA)
# RNA: GGGAGUUCUACAGUCCGACGAUCUACUCCUUCUCACAGGCUAUCACUCUCACUUCUUUAUAAACGUAAUCUUCCCAUUCUAAGGGGCUUUUCUUCAUCCAUUCGCUCAUGGUUACCAGUUGCCCAGAUUCUUUCUAGAUGACUCAACAGAGGAUUGAGCAUCA
# B2: 8805033_8805153_1671_3pUTR_ENSMUSG00000021147_ENSMUST00000021572|mouse|control|control (ssRNA)
# RNA: GGGAGUUCUACAGUCCGACGAUCAACUUGGAGCUAAGGAACAUCAGUGACUUAUUUUUCUUGUAACAGUGCAGGAAUAUUGAUGUUCCACCCAAUAGCUUGCCUAUCGAACCCACAGGUAAAUAGAUUGCAUAUGGGGUGGUCCAACAGAGGAUUGAGCAUCA
# B3: chr2:46850943:46850944:+_ENSG00000119878_ENST00000238892|hu_hu|FALSE|FALSE (ssRNA)
# RNA: GGGAGUUCUACAGUCCGACGAUCGUAGGCACAGCCCUGGCAGUAAUGAGAACCUGGUUGGUGCACAGAACUUUUACAAAUUCUACAAGUGGAGAACUUAUUCUUUCCAUAUGGAUCAAAUCUUGCUUUUUUUGAAGUCAAAGCCAACAGAGGAUUGAGCAUCA
# B4: 72481967_72485090_997_CDS_ENSMUSG00000030516_ENSMUST00000102592|mouse|control|control (ssRNA)
# RNA: GGGAGUUCUACAGUCCGACGAUCUGCUGCCAAACUAUCUUGUGAAAUUUCCUUUACAAAUAUAUGGCUGGCCAAUCGAAGACCAUAUUCUUCAUUUUUCCGAGACUUCACCAGUGUGACCUUGGUGGGCUUUGCGGGCUGACUCAACAGAGGAUUGAGCAUCA
# B5: chr7:97110809:97110810:-_ENSMUSG00000030619_ENSMUST00000107234|mus_mus|FALSE|FALSE (ssRNA)
# RNA: GGGAGUUCUACAGUCCGACGAUCACAAGACUUGGAAAGUAUCAAAUCGCCUAACCAUCGCACACAAUCAACAUAAUUCCUAUGUAUGUCUCUGGUAGAAAAGUCAGGAAAGUGGAUUUUCUGGGAAAUAAAUGGCCUGUUAGUCAACAGAGGAUUGAGCAUCA
# B6: chr11:86070927:86070928:-_ENSMUSG00000018068_ENSMUST00000018212|mus_mus|FALSE|FALSE (ssRNA)
# RNA: GGGAGUUCUACAGUCCGACGAUCUGGCACCAACAGUGCCGUCGACAGAGCGAGAAUCAGAAUGGGGACACUGCAAAAAAAAAAAAAAAAGUAAAAAGGAAAGGGAAAAAAAAGGGAGAAGCAACCAGGAGAGAGGGGAAAGCACAACAGAGGAUUGAGCAUCA
# B7: chr16:45711415:45711416:-_ENSMUSG00000022658_ENSMUST00000096057|mus_mus|FALSE|FALSE (ssRNA)
# RNA: GGGAGUUCUACAGUCCGACGAUCAUUAGGAUACGUUCUGUGAGUCAAGGAGAGAAACUUUUUGGCAAAUAAAUAAAUAAAUAAUCAAACAAACCAAGACCUUAGGGCACAGGAGGUCAGAGAGGAAAGGGAGUCUUUGCAUAGCAACAGAGGAUUGAGCAUCA
# B8: chr4:88365945:88365946:-_ENSMUSG00000070923_ENSMUST00000094993|mus_mus|motif|central (ssRNA)
# RNA: GGGAGUUCUACAGUCCGACGAUCACUUGUAUAGCCAUUUACUAAACAAUAUCAAGCCAAACCAAAAAAAAAAAAGGGUCGGAGUUACCUUUUUGUCUAUUAACUGUAGCAAUAAGGAGAAACAAUACAAGGGGAUGAACAAGACAACAGAGGAUUGAGCAUCA
# B9: chr10:112362727:112362728:-_ENSMUSG00000074748_ENSMUST00000099276|mus_mus|FALSE|FALSE (ssRNA)
# RNA: GGGAGUUCUACAGUCCGACGAUCGAUCCCAGCAUGCGAUAAUGCCAGGUAGUGGCCCCUGGGCAUGCGAUGGUGGGAACUAAUUUACUGAAGAAAAAAGCACAAACCACAGAAAAUGUAAAGAACCCCUUCCCCCUAUACACACAACAGAGGAUUGAGCAUCA
# B10: chr7:141438946:141438947:+_ENSG00000106028_ENST00000265304|hu_mus|hu_hu_hu_mus_True|8_98 (ssRNA)
# RNA: GGGAGUUCUACAGUCCGACGAUCGACGAAAUACCUGACAGGUCUUCCUUCGAAACAUGGCUUCUGUUUUUCUUACAACCUAAUCUUUAGGCUUUUCCUAAAGGAAAGAAAGAAAAGAGAAAAAUGAGCAGGGGAUCAACUACACAACAGAGGAUUGAGCAUCA
# B11: chrX:71549400:71549401:+_ENSMUSG00000019087_ENSMUST00000019231|mus_hu|mus_mus_mus_hu_False|8_58 (ssRNA)
# RNA: GGGAGUUCUACAGUCCGACGAUCGCAGUAGGAAGAGGGAAGCUCUUCAGUCCAGUGCGCUGCAGGGUGGGAAAGCACAACCUAGACCACCGUCCCACCCUCAACCCCCCCACUGGCACAGGGUCACAUCUGGGUCAUCAAAGACAACAGAGGAUUGAGCAUCA
# B12: chr4:128986876:128986877:-_ENSMUSG00000057236_ENSMUST00000102598|mus_mus|motif|central (ssRNA)
# RNA: GGGAGUUCUACAGUCCGACGAUCGAUGGUGAGACAGGUCAACCAAAAUGGAGAUGGCAUCAAACUAUAGUGGUCAAAGACGGACCCCUAAAAAAGCAACUUUUAUCAAGGAUUAAUUUAAUCUUAAAAACAAACACAAACUAGCAACAGAGGAUUGAGCAUCA
# B13: chr18:46664354:46664355:-_ENSMUSG00000033319_ENSMUST00000036226|mus_hu|FALSE|FALSE (ssRNA)
# RNA: GGGAGUUCUACAGUCCGACGAUCGGAAAAAACUGUAGUAGAAAUGGUUAGGACAAACAAUAAAGUAGAAACAGGGGGGAAACUUGAGAAGAGAAGAAAGAAGCAAGAAAAAAAGACUUUCAAUUGUAUAAAAUUCACAAACCACAACAGAGGAUUGAGCAUCA
# B14: chr3:148802587:148802588:-_ENSG00000071794_ENST00000310053|hu_mus|hu_hu_hu_mus_False|18_58 (ssRNA)
# RNA: GGGAGUUCUACAGUCCGACGAUCUCCAACAACUUGUCCUCUCAUAGUUCCAAAUAAAACCAAAUCUUGCUCUUCAUCACUAGUUAGGAAGUCAUCUGGAGGAAUAAUGUCUUGGAAUUCAAAACGUGGCAAGAAAGUUGAGUACAACAGAGGAUUGAGCAUCA
# B15: chrX:71549400:71549401:+_ENSMUSG00000019087_ENSMUST00000019231|mus_hu|mus_mus_mus_hu_False|8_88 (ssRNA)
# RNA: GGGAGUUCUACAGUCCGACGAUCGCAGUAGGAAGAGGGAAGCUCUUCAUCCACUGUCGCUGCAGGGUGGGAAAGCAACAACACGGACACCGUCCCACCCUCAACCCCCCCACUGGCACAGGGUCACAUCUGGGUCAUCAAAGACAACAGAGGAUUGAGCAUCA
# Target: T1, UNK ZnF1-3
# Test: nsRBNS (natural sequence RNA bind-n-seq); RBNS binding buffer (assumed for nsRBNS): 25 mM Tris pH 7.5, 150 mM KCl, 3 mM MgCl2, 0.01% Triton X-100, 500 ug/ml BSA, 20 U/ml SUPERase-In, 4 C; UNK is unkempt and MSI1 is Musashi-1; names of the RNAs are library labels; protein concentration not given here; high values mean tight binding
row,Binder,binding signal [enrichment R]
1,B1,0.786
2,B2,0.759
3,B3,0.978
4,B4,0.579
5,B5,1.38
6,B6,8.95
7,B7,3.91
8,B8,1.54
9,B9,1.77
10,B10,0.543
11,B11,1.31
12,B12,4.74
13,B13,5.26
14,B14,1.29
15,B15,1.14
